Source: PubChem BioAssay
Most compounds without a hit are left out; they make up all but 3.2% or so of the library.
ERa coact inh = ER-alpha (human) coactivator binding inhibition | P03372 | TR-FRET ER-alpha LBD / SRC-1 peptide, estradiol-bound | inhibition, % at 25.6 µM | 86,000 tested, 1.7% active | AID 629; in the data active means inhibition above about 50%
Target sequence (P03372 whole entry, looked up, the tested form may be a part): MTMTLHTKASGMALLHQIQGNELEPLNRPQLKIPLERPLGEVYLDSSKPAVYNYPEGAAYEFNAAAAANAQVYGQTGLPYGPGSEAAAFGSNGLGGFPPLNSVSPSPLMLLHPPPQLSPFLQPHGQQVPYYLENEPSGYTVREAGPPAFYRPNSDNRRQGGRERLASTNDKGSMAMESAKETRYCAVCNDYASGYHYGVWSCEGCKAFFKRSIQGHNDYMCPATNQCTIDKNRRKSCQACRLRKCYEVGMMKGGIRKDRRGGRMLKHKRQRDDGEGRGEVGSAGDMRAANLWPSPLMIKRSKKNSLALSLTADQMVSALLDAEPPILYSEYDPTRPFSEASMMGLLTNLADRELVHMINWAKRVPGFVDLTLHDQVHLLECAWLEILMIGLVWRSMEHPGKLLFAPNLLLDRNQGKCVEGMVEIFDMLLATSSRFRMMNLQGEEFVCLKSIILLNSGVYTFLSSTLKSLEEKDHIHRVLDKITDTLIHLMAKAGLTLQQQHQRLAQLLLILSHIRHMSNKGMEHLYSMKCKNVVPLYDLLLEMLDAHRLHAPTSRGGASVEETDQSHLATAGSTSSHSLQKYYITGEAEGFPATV
FAK inh = inhibitors of human focal adhesion kinase. 97,000 tested, 0.84% active. Q05397. inhibition, %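 (tested at 7 µM)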. biochemical FAK kinase activity assay; in the data active means inhibition above about 19%
ERa coact pot = ER-alpha (human) coactivator binding potentiation | P03372 | TR-FRET ERalpha-LBD/SRC-Cy5 coactivator binding, 2 h; 100 = basal binding, no effect | coactivator binding (% of control), % at 25.6 µM | 86,000 tested, 1.3% active; in the data active means activity above about 200%;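 further: binding measured in presence of low estradiol as agonist stimulus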
ERb coact inh = ER-beta (human) coactivator binding inhibition | Q92731 | TR-FRET ER-beta LBD / SRC1-Cy5 peptide binding; receptor agonist-loaded with 1 µM estradiol | inhibition, % at 25.6 µM | 86,000 tested, 1.3% active;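 active means compounds whose percent inhibition of the receptor-coactivator binding signal exceeds about 50% in the single-dose screen, limit read from the data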
A number is an active result; n = inactive; x = no result shown; [ ] = dose if it differs, or a comment.

SMILES	ERa coact inh	FAK inh	ERa coact pot	ERb coact inh
O=C(NCCCn1ccnc1)c1cc2nc(-c3ccc(Br)cc3)cc(C(F)(F)F)n2n1	n	n	n	n
Cc1ccc(-c2nc(NC(=O)CSc3nnnn3-c3ccccc3)ns2)cc1	n	n	219.2	n
Cn1cnnc1SCc1cccc(Br)c1	n	n	n	52[fluorescence artefact?]
COC(=O)c1cccc(NC(=O)c2nn(C)c(=O)c3ccccc23)c1	n	x	n	n
O=C(O)C(O)c1ccco1 (configuration not stated)	54	x	n	58[fluorescence artefact?]
COC(=O)c1cc(OC)c(OC)cc1NC(=O)c1ccc(Br)o1	57	n	n	n
CCOC(=O)c1cc(NC(=O)c2ccoc2C)cc(C(=O)OCC)c1	n	n	n	n
CC1CCN(S(=O)(=O)c2ccc(NC(=O)Cn3nnc(-c4ccccc4)n3)cc2)CC1	94[fluorescence artefact?]	n	n	76[fluorescence artefact?]
c1ccc2c(c1)oc1c(N3CCN(Cc4ccc5c(c4)OCO5)CC3)ncnc12	n	n	n	n
CCSc1nnc(NC(=O)C(Cc2ccccc2)n2cccc2)s1 (configuration not stated)	n	n	249[fluorescence artefact?]	n
Cc1cc(NC(=O)CSc2nc3c(c(-c4cccnc4)c2C#N)CCC3)no1	n	n	258[fluorescence artefact?]	n
CCOC(=O)C1C(c2cccs2)NC(=O)NC1(O)C(F)(F)F (configuration not stated)	n	n	527[fluorescence artefact?]	n
Cc1cccc2sc(NC(=O)C3CCCO3)nc12 (configuration not stated)	n	n	n	n
COc1ccc(-c2nnc3sc(-c4ccccc4OC)nn23)cc1	n	x	234	n
CCOC(=O)/C(C#N)=C/C1=C(N2CCCC2)CC(C)(CC)OC1 (configuration not stated)	n	n	n	n
CCOC(=O)C1C(c2ccc3c(c2)OCO3)NC(=O)NC1(O)C(F)(F)F (configuration not stated)	n	n	n	n
Cc1nn(CC(=O)NCc2cccc3ccccc23)c(=O)c2ccccc12	n	n	257[fluorescence artefact?]	n
COc1ccc(CCNC(=O)c2ccc3c(=O)n(Cc4ccco4)c(=S)[nH]c3c2)cc1OC	61[fluorescence artefact?]	n	n	n
CCC(C)NC(=O)COc1ccc(Br)c(C)c1 (configuration not stated)	n	n	n	n
Cn1c(-c2ccc(N)cc2)nc2ccccc21	n	n	650[fluorescence artefact?]	n
O=C(NC(=S)Nc1ccc(C(=O)N2CCOCC2)cc1)c1ccc([N+](=O)[O-])cc1	x	n	x	x
COC(=O)C(NC(=O)CCc1c(C)nc2ncnn2c1C)C(C)C (configuration not stated)	n	n	n	66[fluorescence artefact?]
O=S(=O)(N1CCCCC1)N1CCN(CC(O)COc2ccc3cc(Br)ccc3c2)CC1 (configuration not stated)	n	n	253	n
CCCCCOc1ccc(Br)cc1/C(C)=N/NC1=NCCN1	65.9[fluorescence artefact?]	n	n	n
COc1ccc(S(=O)(=O)N2C3CCC2CC(NC(=O)NC2CCCCC2)C3)cc1 (configuration not stated)	n	n	n	n
SMILES	ERa coact inh	FAK inh	ERa coact pot	ERb coact inh
CCCc1nnc(NC(=O)CCCN2C(=O)c3ccccc3C2=O)s1	n	n	n	n
CN(C)c1ccc(/C=C2\C(=O)N(c3ccc([N+](=O)[O-])cc3)N=C2N2CCOCC2)cc1	n	20	n	n
COc1ccc(C2CC(=O)Nc3ccccc3S2(=O)=O)cc1OC (configuration not stated)	n	x	n	50
Cc1ccc(C)c(SCC(=O)OCC(=O)c2ccco2)c1	65	n	n	63
CCn1c(Cc2ccc(OC)cc2)nnc1SCC(=O)N1CCN(c2ccccc2)CC1	n	n	591[fluorescence artefact?]	n
CCC(Sc1nc2cc(OC)c(OC)cc2c2nc(C)nn12)C(=O)NCc1ccco1 (configuration not stated)	50[fluorescence artefact?]	x	n	n
Nc1ccc2nc(-c3ccccn3)[nH]c2c1	97[fluorescence artefact?]	n	n	76[fluorescence artefact?]
Cn1cnnc1SCC(=O)c1ccco1	n	n	n	n
Cc1ccc(-n2nnnc2SC(C)C(=O)Nc2ccc(Cl)cn2)cc1 (configuration not stated)	n	x	n	n
CCCCOc1nc2ccccc2nc1C(C#N)C(=O)NC1CCCCC1 (configuration not stated)	n	n	n	n
O=C(c1ccc2nc(-c3ccco3)c(-c3ccco3)nc2c1)N1CCN(c2ccccc2)CC1	n	n	n	n
COC(=O)c1sc(N2C(=O)c3oc4ccccc4c(=O)c3C2c2cccs2)nc1C (configuration not stated)	x	n	x	x
COc1cccc(OC)c1OCC(O)CN1CCN(c2ccccc2)CC1 (configuration not stated)	x	n	x	x
Cc1ccc(OCc2nn3c(-c4n[nH]c5c4CCC5)nnc3s2)cc1	73[fluorescence artefact?]	x	n	54
C=CCn1c(=O)c(C(=O)Nc2cccnc2)c(O)c2ccccc21	n	23	n	n
COc1cccc(CNc2cc(CSc3ccc(Cl)cc3)nc(C)n2)c1	n	n	n	n
COc1ccc2c(c1)c(=O)oc1cc(OCC(=O)NC3CC3)ccc12	n	n	n	n
Cc1ccc2cc3cc(C(=O)NCCCN4CCc5ccccc5C4)oc3nc2c1	n	n	n	n
CCCSc1nc(N)c(C#N)c(-c2ccc(C)cc2)c1C#N	x	n	x	x
N#Cc1ccccc1NC(=O)CSc1nnc(-c2ccccc2)n1-c1ccccc1	n	n	n	n
CCOC(=O)c1[nH]c2ccc(OC)cc2c1NC(=O)c1nonc1C	n	n	n	n
Cc1ccc2cc3cc(C(=O)NCCCN4CCCCCC4)oc3nc2c1	58[fluorescence artefact?]	n	n	n
CCn1c(=N)c(C(N)=O)cc2c(=O)n3cccc(C)c3nc21	50	n	n	n
CCCCN1Cc2cc(C(=O)c3cc(F)ccc3O)cnc2NC1=O	n	n	n	n
CNC(=O)c1cc2c(=O)n3cccc(C)c3nc2n1C	n	x	n	n
SMILES	ERa coact inh	FAK inh	ERa coact pot	ERb coact inh
COc1ccc(NC(=O)CN(c2ccccc2)S(=O)(=O)N(C)C)cc1OC	63[fluorescence artefact?]	n	n	57
CCN1CC2=C(OC(N)=C(C#N)C2c2cccs2)/C(=C\c2cccs2)C1 (configuration not stated)	n	n	n	n
O=C(CSc1nnc(-c2cccs2)n1-c1ccccc1)Nc1ccccc1	n	n	969[fluorescence artefact?]	n
CCN(CC)c1nc(=S)nc(NC(C)(C)C)[nH]1	x	n	x	x
Cc1ccc(-n2c(SCC(=O)Nc3cc(C)on3)nc3c(c2=O)SC(C)C3)cc1 (configuration not stated)	n	x	n	n
COc1ccc(C(=O)Nc2ccccc2-c2nnn(CC(=O)NCc3ccco3)n2)cc1	n	n	210	n
COc1cccc(C(=O)O/N=C/c2ccc(Sc3ccc(C)cc3)nc2)c1	n	n	n	n
Nc1ccc2nc(-c3ccc(N)c(Cl)c3)[nH]c2c1	92[fluorescence artefact?]	n	n	54[fluorescence artefact?]
Cn1nc(CC(=O)Nc2ncc(Br)s2)c2ccccc2c1=O	n	n	n	50
CC(=O)NC(c1ccco1)c1ccc2cccnc2c1O (configuration not stated)	n	n	n	59[fluorescence artefact?]
Cn1nc(-c2ccc(N3CCOCC3)c(NC(=O)COc3ccccc3)c2)c2ccccc2c1=O	n	n	n	n
